Results filed as inconclusive are left out. Activity calls are given as the source filed them. Calls come from the whole dose curve. Where only a bound is given, the exact number is not on record here.
Potency is the fitted concentration of half-maximal effect.

The experiment can be described thus: Cell Viability - MRC5 (AID 434).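 Note: potency reflects cytotoxicity seen as loss of intracellular ATP.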 Particulars: MRC5 lung fibroblast viability, qHTS. From the text:
NIH Chemical Genomics Center [NCGC]
NIH Molecular Libraries Screening Centers Network [MLSCN]
National Institutes of Environmental Health Sciences [NIEHS]
National Toxicology Program [NTP]
We have developed a 1536-well cell-based assay for quantitative high throughput screening (qHTS) against a number of cell lines to determine in vitro cytotoxicity of small molecules. This particular assay uses the MRC5 cell line which is derived from normal human lung fibroblasts.
NCGC Assay Protocol Summary:
The CellTiter-Glo luminescent cell viability assay (Promega) is a homogeneous method to measure the number of viable cells in culture. The end point readout of this assay is based on quantitation of intracellular ATP, an indicator of metabolic activity, using the luciferase reaction. Luciferase catalyzes the oxidation of beetle Luciferin to oxyluciferin and light in the presence of ATP. The luminescent signal is proportional to amount of ATP present.
Using the CellTiter-Glo luminescent cell viability assay, the amount of cellular ATP was measured in the MRC5 cell line with complete culture medium following compound treatment for 40 hours. The assay was performed in opaque white Kalypsys 1536-well plates. In the screen, tamoxifen and doxorubicin were used as positive controls. Library compounds were measured for their ability to cause acute toxicity in the cell line, as reflected by a decrease in intracellular ATP levels, in a concentration-dependent manner. Data were normalized to the controls for basal activity (DMSO only) and 100% inhibition (100 uM tamoxifen). AC50 values were determined from concentration-response data modeled with the standard Hill equation.
qHTS protocol for CellTiter Glo MRC5 cellular assay
[Step] [Parameter] [Value] [Description]
1. Reagent; 5 uL; 1500 MRC5 cells/well
2. Time; 5 hr; 37 °C incubation
4. Controls; 23 nL; Tamoxifen 0.34 uM to 100 uM & Doxorubicin 0.02 nM to 100 uM
5. Time; 40 hr; 37 °C incubation
6. Reagent; 5 uL; CellTiter Glo reagent
7. Time; 20 min; Room Temperature
8. Detection; Luminescence; Viewlux plate reader
Keywords: cell viability, cytotoxicity, MRC5 cell line, luminescence, NTPHTS, NTPHTS_NCGC, NIEHS, EPA, DSSTox, MLSMR, MLSCN, NIH Roadmap, qHTS, NCGC
As to `O=C(N[C@H](CO)[C@H](O)c1ccc([N+](=O)[O-])cc1)C(Cl)Cl`, the Potency is > 92 µM (inactive).

`N=C(N)c1ccc(OCCCCCOc2ccc(C(=N)N)cc2)cc1`: the Potency is > 92 µM (inactive).

Turning to `Cc1cc(NS(=O)(=O)c2ccc(N)cc2)no1`, the Potency was > 92 µM (inactive).

Turning to `Cc1ccnc2c1NC(=O)c1cccnc1N2C1CC1`, the Potency is > 92 µM (inactive).

With `NC(N)=NC(N)=NCCc1ccccc1`, the Potency was > 92 µM (inactive).

Regarding `CC1=NN(c2ccccc2)C(=O)C1`, the Potency was > 92 µM (inactive).

For `CC(=O)[C@H]1CC[C@H]2[C@@H]3CCC4=CC(=O)CC[C@]4(C)[C@H]3CC[C@]12C`, the Potency is > 92 µM (inactive).

As to `Cc1noc(NS(=O)(=O)c2ccc(N)cc2)c1C`, the Potency was > 92 µM (inactive).

Regarding `Cc1nnc(NS(=O)(=O)c2ccc(N)cc2)s1`, the Potency was > 92 µM (inactive).

As for `Cc1ncc([N+](=O)[O-])n1CCO`, the Potency was > 92 µM (inactive).

Consider `COc1ccc2cc3[n+](cc2c1OC)CCc1cc2c(cc1-3)OCO2`, for which the Potency is > 92 µM (inactive).

`NNC(=O)c1ccncc1`: the Potency is > 92 µM (inactive).

In the case of `CCc1cc(C(N)=S)ccn1`, the Potency is > 92 µM (inactive).

In the case of `CC[C@H](C)C(=O)O[C@H]1C[C@@H](C)C=C2C=C[C@H](C)[C@H](CC[C@@H]3C[C@@H](O)CC(=O)O3)[C@H]21`, the Potency is > 92 µM (inactive).

As to `CN(C)c1ccc(C(=C2C=CC(=[N+](C)C)C=C2)c2ccc(N(C)C)cc2)cc1`, the Potency was 4.08 µM (active).

Turning to `O=C(O)c1cc(=O)[nH]c(=O)[nH]1`, the Potency was > 92 µM (inactive).

For `C[C@]12C=CC(=O)C=C1CC[C@@H]1[C@@H]2C(=O)C[C@@]2(C)[C@H]1CC[C@]2(O)C(=O)CO`, the Potency was > 92 µM (inactive).

Source of the values: PubChem BioAssay (NCATS).
